Experiment [1] concerns the target Transcription factor E2F1 (Homo sapiens) (UniProt Q01094). Put plainly: ATG_E2F_CIS: Attagene CIS-FACTORIAL HepG2 Assay for human E2F Transcription Factor 1 (AID 2282935). As to conditions: HepG2 Attagene cis-reporter, E2F reporter RNA transcripts; actives raise or lower the signal. Put shortly:
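Measures reporter transcript levels via RT-PCR with capillary electrophoresis detection in HepG2 cells harboring cis-regulated reporter units; 24 h post-dose; bidirectional curve fitting with DMSO as baseline.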

Experiment [2] is described as follows: ATG_E_Box_CIS: Attagene CIS-FACTORIAL HepG2 Assay for human Enhancer Box (E-box) (AID 2282936). As to conditions: HepG2 E-box cis-reporter transcription, actives raise or lower the signal. Put shortly: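 First, HepG2 cells receive multiple cis-regulated reporter constructs by transient transfection. Next, chemicals are applied for 24 h. Finally, reporter mRNA is quantified via RT-PCR and capillary electrophoresis, with DMSO as baseline.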

Experiment [3] in a line: ATG_M_61_CIS: Attagene CIS-FACTORIAL HepG2 Assay for M61 Transcription Factor (Internal Marker) (AID 2282937). As to conditions: HepG2 Attagene CIS-FACTORIAL M61 internal marker reporter; actives raise or lower the signal. Put shortly: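 Background-control endpoint: HepG2 cells with cis-regulated reporter constructs, 24 h exposure, reporter mRNA detected via fluorescent primer extension and capillary electrophoresis; values from bidirectional fitting with DMSO baseline.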

A short description of experiment [4]: ATG_EGR_CIS: Attagene CIS-FACTORIAL HepG2 Assay for human Early Growth Response 1 (EGR1) (AID 2282938). As to conditions: HepG2 Attagene CIS-FACTORIAL EGR reporter mRNA; actives raise or lower the signal. Put shortly: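 Endpoint derived by bidirectional fitting versus DMSO vehicle. Method: cis-promoter reporter units transfected into HepG2, 24 h dosing, RNA isolation, RT-PCR with 6-FAM primer extension and HpaI digestion, then capillary electrophoresis fluorescence detection.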

The nature of experiment [5]: ATG_M_19_CIS: Attagene CIS-FACTORIAL HepG2 Assay for M19 Transcription Factor (Internal Marker) (AID 2282939). As to conditions: HepG2 Attagene CIS-FACTORIAL M19 internal marker reporter; actives raise or lower the signal. Put shortly: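 In this multiplexed cell assay, transiently transfected HepG2 reporter units report endogenous transcription-factor activity; after 24 hours of treatment, labelled reporter cDNA fragments are quantified by capillary electrophoresis and fitted bidirectionally against DMSO.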

Experiment [6] can be described thus: ATG_ERE_CIS: Attagene CIS-FACTORIAL HepG2 Assay for Estrogen Response Element (ERE) (AID 2282940). As to conditions: HepG2 ERE cis-reporter, Attagene RNA transcript; actives raise or lower the signal. Put shortly: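 Measuring endogenous transcription factor output, the assay doses transfected HepG2 cells for 24 hours and quantifies reporter transcripts by fluorescent RT-PCR and capillary electrophoresis, with DMSO as baseline.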

Experiment [7] is described as follows: ATG_Ets_CIS: Attagene CIS-FACTORIAL HepG2 Assay for human Erythroblast Transformation Specific (ETS) (AID 2282941). As to conditions: HepG2 ETS cis-reporter transcription, actives raise or lower the signal. Put shortly: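 Steps: transfect HepG2 with multiple reporter units; treat compound 24 h; isolate RNA, DNase-treat, reverse-transcribe; PCR-amplify, label with 6-FAM, digest with HpaI; separate by capillary electrophoresis. Activity fitted both directions versus DMSO.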

The target of experiment [8] is Hepatocyte nuclear factor 3-beta (Homo sapiens) (UniProt Q9Y261). The experiment in a line: ATG_FoxA2_CIS: Attagene CIS-FACTORIAL HepG2 Assay for human Forkhead box A2 (FOXA2) (AID 2282942). As to conditions: HepG2 cis-reporter transcription factor activity, 24 h; actives raise or lower the signal. Put shortly:
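Measured: reporter mRNA induction or loss in HepG2 transiently carrying multiple cis-regulated reporter units, 24 h after dosing. Quantified by RT-PCR plus capillary electrophoresis, normalised to DMSO.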

Experiment [9] in a line: ATG_FoxO_CIS: Attagene CIS-FACTORIAL HepG2 Assay for human Forkhead box O (FoxO) (AID 2282943). As to conditions: HepG2 Attagene cis-reporter, FoxO element, mRNA; actives raise or lower the signal. Put shortly: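 Read-out: fluorescence of 6-FAM-labelled reporter cDNA fragments resolved by capillary electrophoresis. Transiently transfected HepG2 cells were dosed for 24 h; activity fitted in both directions relative to DMSO controls.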

Experiment [10] is described as follows: ATG_GATA_CIS: Attagene CIS-FACTORIAL HepG2 Assay for human GATA Binding Protein (AID 2282944). As to conditions: HepG2 GATA cis-element reporter, Attagene multiplex mRNA; actives raise or lower the signal. Put shortly:
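Measures endogenous transcription factor-driven reporter mRNA in HepG2 cells transiently carrying cis-regulated constructs. 24 h dosing; RNA via oligo(dT) reverse transcription, PCR, HpaI digestion, capillary electrophoresis; fitted relative to DMSO.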

Molecules are shown by their SMILES. Activity calls are given as the source filed them. The calls were made as follows: active = hit-call score of the fitted dose curve at least 0.9, where 1 is the maximum; inactive = score below 0.9.

Sequence of Transcription factor E2F1 (Homo sapiens) (Q01094 whole entry, looked up): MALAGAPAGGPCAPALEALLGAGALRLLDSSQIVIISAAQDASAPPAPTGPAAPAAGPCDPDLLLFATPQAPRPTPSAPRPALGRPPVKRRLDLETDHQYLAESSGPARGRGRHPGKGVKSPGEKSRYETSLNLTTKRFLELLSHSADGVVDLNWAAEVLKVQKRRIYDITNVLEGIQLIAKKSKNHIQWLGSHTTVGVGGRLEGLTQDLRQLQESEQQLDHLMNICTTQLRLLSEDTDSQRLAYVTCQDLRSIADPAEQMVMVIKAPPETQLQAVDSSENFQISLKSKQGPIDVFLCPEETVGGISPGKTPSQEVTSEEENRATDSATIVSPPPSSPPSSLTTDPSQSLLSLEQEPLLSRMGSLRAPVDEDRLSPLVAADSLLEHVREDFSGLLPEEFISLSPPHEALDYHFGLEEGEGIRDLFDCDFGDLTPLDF
Sequence of Hepatocyte nuclear factor 3-beta (Homo sapiens) (Q9Y261 whole entry, looked up): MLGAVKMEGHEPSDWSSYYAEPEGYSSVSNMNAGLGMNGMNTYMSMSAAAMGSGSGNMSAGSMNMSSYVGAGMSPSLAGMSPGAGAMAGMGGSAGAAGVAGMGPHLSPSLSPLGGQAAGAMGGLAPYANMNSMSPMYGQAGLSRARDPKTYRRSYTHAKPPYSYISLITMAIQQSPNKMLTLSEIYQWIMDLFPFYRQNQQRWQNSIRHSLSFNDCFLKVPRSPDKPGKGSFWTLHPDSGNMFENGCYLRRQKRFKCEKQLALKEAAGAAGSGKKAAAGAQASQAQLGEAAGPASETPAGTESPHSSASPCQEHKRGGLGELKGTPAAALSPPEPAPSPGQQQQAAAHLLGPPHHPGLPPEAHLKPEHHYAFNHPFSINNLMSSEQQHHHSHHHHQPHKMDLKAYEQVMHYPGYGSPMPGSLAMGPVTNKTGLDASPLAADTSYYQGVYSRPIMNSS

`CC(C)OB(OC(C)C)OC(C)C`: the result in experiment [1], in [2], in experiment [3], in experiment [4], in experiment [5] and in experiment [6] was inactive. Besides, the outcome in experiment [7], in experiment [8] and in [9] was inactive.

As to `CC1=C(C=O)C(C)(C)CCC1`, the compound was called inactive in experiment [1], in [2], in [3], in [4], in [5] and in experiment [6]. Moreover, the compound was classed as inactive in experiment [7], in experiment [8], in experiment [9] and in experiment [10].

For the compound `Cc1cc(O)c(C)c(C)c1O`, the result in [1], in [3], in experiment [4], in [5], in experiment [6] and in experiment [7] was inactive. For the same compound, the outcome in experiment [8], in experiment [9] and in experiment [10] was inactive. In addition, the AC50 (usually the concentration at which the activity in the assay is half-maximal) in [2] is 37.6 µM (active).

On to `CCC(C)(C)c1cc(O)c(C(C)(C)CC)cc1O`, for which the outcome in [1], in experiment [2], in experiment [3], in experiment [5], in [6] and in experiment [7] was inactive. Moreover, the compound was called inactive in experiment [8]. The values for the AC50 in [4] and in [9] were 14.1 µM (active) and 10.1 µM (active), respectively.

Turning to `CC1(C)CC(N)CC(C)(CN)C1` (configuration not stated), the compound was called inactive in experiment [1], in [2], in [3], in [4], in experiment [5] and in [6]. The outcome in experiment [7], in experiment [8] and in [9] was inactive.

For the compound `CCCCCCC(O)CCOC(C)=O` (configuration not stated), the compound was called inactive in experiment [1], in experiment [2], in [3], in experiment [4], in experiment [5] and in experiment [6]. Besides, the compound was called inactive in experiment [7], in [8], in experiment [9] and in experiment [10].

On to `O=S(=O)(O)CCCN1CCOCC1`, for which the outcome in experiment [1], in [2], in [3], in [4], in experiment [5] and in experiment [6] was inactive. The compound was classed as inactive in [7], in experiment [8] and in experiment [9].

With `CCOC(=O)C=Cc1ccccc1`, the compound was classed as inactive in experiment [1], in [2], in experiment [3], in experiment [4], in experiment [5] and in experiment [6]. The result in experiment [7], in experiment [8], in [9] and in experiment [10] was inactive.

`CCOCC(C)O` (configuration not stated): the compound was called inactive in [1], in experiment [2], in experiment [3], in experiment [4], in experiment [5] and in [6]. For the same compound, the result in experiment [7], in experiment [8], in [9] and in [10] was inactive.

Take `CC(C)C(=O)c1ccccc1`: the call in [1], in experiment [2], in experiment [3], in experiment [4], in experiment [5] and in experiment [7] was inactive. The outcome in [8], in [9] and in [10] was inactive. For the same compound, the AC50 in experiment [6] is 0.5 µM (active).

In the case of `O=C(O)c1ccc(C(=O)O)c(C(=O)O)c1`, the outcome in experiment [1], in experiment [2], in experiment [3], in experiment [4], in [5] and in [6] was inactive. Also, the compound was called inactive in experiment [7], in [8], in [9] and in [10].

Consider `COc1ccccc1O`, for which the compound was classed as inactive in [1], in [2], in [3], in experiment [4], in experiment [5] and in experiment [6]. The call in [7], in [8] and in [9] was inactive.

As for `CC(=O)CC(=O)N(C)C`, the call in experiment [1], in [2], in experiment [3], in experiment [4], in [5] and in experiment [6] was inactive. The outcome in experiment [7], in experiment [8] and in experiment [9] was inactive.

Consider `CC1=CCC(C(C)C)=CC1`, for which the result in experiment [1], in experiment [2], in experiment [3], in experiment [4], in experiment [5] and in experiment [6] was inactive. In addition, the compound was classed as inactive in experiment [7], in experiment [8], in experiment [9] and in [10].

Turning to `CCCC1CCC(=O)CC1`, the compound was classed as inactive in experiment [1], in [2], in [3], in experiment [4], in [5] and in experiment [6]. Further, the outcome in experiment [7], in experiment [8], in experiment [9] and in [10] was inactive.

On to `C=C(C)C(=O)OCCOCCOC(=O)C(=C)C`, for which the compound was called inactive in experiment [1], in experiment [2], in experiment [3], in [4], in [5] and in experiment [6]. In addition, the call in experiment [7], in [8], in [9] and in [10] was inactive.

Turning to `O=C(O)c1ccccc1O`, the compound was called inactive in [1], in experiment [2], in experiment [3], in experiment [4], in experiment [5] and in [6]. For the same compound, the compound was called inactive in experiment [7], in [8] and in experiment [9].

Take `CCCCCCCCOC(C)=O`: the call in experiment [1], in [2], in experiment [3], in experiment [4], in experiment [5] and in experiment [6] was inactive. Besides, the compound was classed as inactive in experiment [7], in experiment [8] and in experiment [9].

`CCCCCCCCCCOC(=O)c1ccccc1C(=O)OCCCCCCCC`: the call in [1], in experiment [2], in [3], in experiment [4], in [5] and in [6] was inactive. For the same compound, the call in [7], in experiment [8] and in experiment [9] was inactive.

As to `CCCCOC(=O)C(C)OC(=O)CCC` (configuration not stated), the compound was called inactive in experiment [1], in experiment [2], in experiment [3], in [4], in experiment [5] and in [6]. Moreover, the outcome in experiment [7], in [8] and in experiment [9] was inactive.

In the case of `C=CC(C)(CCC=C(C)C)OC(=O)CC` (configuration not stated), the compound was called inactive in [1], in [2], in experiment [3], in experiment [4], in experiment [5] and in experiment [6]. Also, the result in experiment [7], in experiment [8], in [9] and in [10] was inactive.

As for `CC(C)(O)CCc1ccccc1`, the outcome in experiment [1], in experiment [2], in experiment [3], in experiment [4], in experiment [5] and in experiment [6] was inactive. In addition, the call in experiment [7], in [8] and in experiment [9] was inactive.

On to `CC/C=C\CCOC(C)OCC` (configuration not stated), for which the result in experiment [1], in experiment [2], in experiment [3], in experiment [4], in experiment [5] and in experiment [6] was inactive. Also, the compound was called inactive in experiment [7], in experiment [8] and in experiment [9].

Turning to `CCn1cc(C(=O)O)c(=O)c2ccc(C)nc21`, the result in experiment [1], in experiment [2], in experiment [3], in experiment [4], in experiment [5] and in [6] was inactive. For the same compound, the result in experiment [7], in [8] and in experiment [9] was inactive.
